According to PubChem BioAssay AID1445 (SRMLSC, 2008):
The whole screen tested about 220,000 compounds, of which about 910 (0.41%) were called active.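 How the source made its calls: active means primary inhibition above the hit cutoff, then over 50% inhibition at one or more dose response concentrations (cut at about 23% in these data, passing the limit was not always enough); inconclusive means conflicting primary data, or primary hits not chosen for dose response; inactive means low primary inhibition, or under 50% at every dose.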 The full list was thinned out, with actives kept by preference. Results with a measured potency or affinity are listed apart.

Biological target: Aminopeptidase N (Plasmodium falciparum (isolate 3D7)) (UniProt O96935)
Test: P. falciparum M1AAP inhibitors, biochemical, fluorogenic H-Leu-NHMec substrate, 1536-well (AID 1445);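 further: plate controls were DMSO full reaction for no effect and no enzyme background for full effect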
Conditions: recombinant M1AAP, H-Leu-NHMec fluorogenic kinetic assay; at 30 µM, hits give high values unless noted

Aminopeptidase N (Plasmodium falciparum (isolate 3D7)), sequence (O96935 whole entry, looked up): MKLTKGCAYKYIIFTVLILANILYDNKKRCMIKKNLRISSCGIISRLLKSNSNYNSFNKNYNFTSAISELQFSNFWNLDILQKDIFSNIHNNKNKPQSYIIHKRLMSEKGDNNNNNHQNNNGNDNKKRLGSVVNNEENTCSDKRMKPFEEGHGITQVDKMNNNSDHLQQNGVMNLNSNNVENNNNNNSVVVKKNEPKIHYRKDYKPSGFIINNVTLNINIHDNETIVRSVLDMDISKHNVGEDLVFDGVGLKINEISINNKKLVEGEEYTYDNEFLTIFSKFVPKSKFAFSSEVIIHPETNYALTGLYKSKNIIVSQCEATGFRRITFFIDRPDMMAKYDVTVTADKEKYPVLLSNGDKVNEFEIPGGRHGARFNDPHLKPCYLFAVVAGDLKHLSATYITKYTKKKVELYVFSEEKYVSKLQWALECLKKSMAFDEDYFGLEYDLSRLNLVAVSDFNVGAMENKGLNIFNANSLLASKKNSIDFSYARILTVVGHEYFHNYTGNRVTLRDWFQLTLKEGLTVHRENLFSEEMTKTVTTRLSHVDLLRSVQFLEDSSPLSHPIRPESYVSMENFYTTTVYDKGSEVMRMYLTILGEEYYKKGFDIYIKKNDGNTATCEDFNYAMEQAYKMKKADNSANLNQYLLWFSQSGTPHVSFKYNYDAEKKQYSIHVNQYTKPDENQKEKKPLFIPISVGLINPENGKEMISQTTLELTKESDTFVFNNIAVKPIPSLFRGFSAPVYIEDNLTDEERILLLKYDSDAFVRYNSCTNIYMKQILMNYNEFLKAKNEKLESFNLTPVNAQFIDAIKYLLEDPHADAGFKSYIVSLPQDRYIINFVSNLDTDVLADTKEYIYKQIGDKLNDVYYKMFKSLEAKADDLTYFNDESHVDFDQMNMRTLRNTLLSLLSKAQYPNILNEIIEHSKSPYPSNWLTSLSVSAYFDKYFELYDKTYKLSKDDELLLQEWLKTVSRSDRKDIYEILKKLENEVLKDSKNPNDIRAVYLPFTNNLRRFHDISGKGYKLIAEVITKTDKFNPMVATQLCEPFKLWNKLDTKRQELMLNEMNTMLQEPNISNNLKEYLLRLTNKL

SMILES | inhibition
COC(=O)C1=C(N)Oc2cc(C)n(CCCn3ccnc3)c(=O)c2C1c1ccc(Cl)cc1 (centres undefined) | 27.9% (active)
COc1ccccc1CNC(=O)C1CCCN(S(=O)(=O)c2cnc[nH]2)C1 (centres undefined) | 23.9% (active)
CCNC(=S)N1CCC(NC(=O)c2ccco2)CC1 | -4.14% (inactive)
O=C(N/N=C/c1ccc(Sc2ccccn2)o1)c1cc2ccccc2cc1O | 33% (inactive)
O=S(=O)(c1ccccc1)c1nc(NCc2ccccc2)sc1Cl | 3.65% (inactive)
CC(C)CSC1=NSC2=NC(=O)/C(=C\c3coc4ccccc4c3=O)C(=N)N12 | 19.5% (inactive)
O=c1[nH]c(SCc2ccccc2Cl)nc2c1CCCC2 | -3.65% (inactive)
COC(=O)c1sccc1S(=O)(=O)Nc1ccc(S(N)(=O)=O)cc1 | 2.58% (inactive)
Cc1cccc(C(=O)NNC(=O)c2ccc(Cl)cc2)c1O | 27.7% (active)
CCN(CC)Cc1ccc(NC(=O)c2sc3cc(Cl)ccc3c2Cl)cc1 | 5.72% (inactive)
CN1CCN(Cc2c(O)ccc3c(-c4ccccc4)cc(=O)oc23)CC1 | 20.2% (inactive)
CCOC(=O)CC(NC(C)=O)c1ccc([N+](=O)[O-])cc1 (centres undefined) | 2.95% (inactive)
CCn1c(SCC(=O)NCC2CCCO2)nnc1-c1ccccc1 (centres undefined) | 1.77% (inactive)
Cc1nc2sc3c(c2c(=O)o1)CCC3 | 7.65% (inactive)
O=C(O)c1cccc(-n2cccc2/C=C2\SC(=O)N(Cc3ccccc3F)C2=O)c1 | 15.3% (inactive)
COc1ccccc1Nc1nc(N)nc(CN2CCC(C)CC2)n1 | 3.95% (inactive)
Fc1ccc2c(c1)C1C=CCC1C(c1cc3c(cc1Br)OCO3)N2 (centres undefined) | 5.12% (inactive)
O=c1c(-c2ccc3c(c2)OCCO3)c(C(F)(F)F)oc2cc(O)cc(O)c12 | 24.6% (active)
CC(C)CCNC(=O)CNC(=S)N(Cc1ccccc1)Cc1cccnc1 | -3.15% (inactive)
O=C(N/N=C(\Cc1ncc[nH]1)c1ccccc1)c1cccnc1 | 16.6% (inactive)
Cc1ccc2c(c1)sc1ncc(NC(=O)c3ccc(F)cc3)c(=O)n12 | -0.5% (inactive)
Cc1ccc(S(=O)(=O)/N=C2/C=C(Sc3ncn[nH]3)C(=O)c3ccccc32)cc1 | 14.9% (inactive)
O=C1NCCCC1C(=O)N/N=C/c1cccc(Cl)c1 (centres undefined) | -7.25% (inactive)
Cc1nc2ccccc2c2oc(C(=O)N3CCC(N4CCCCC4)CC3)cc12 | -1.44% (inactive)

SMILES | inhibition
CCC1=NN2C(=N)/C(=C\c3cccn3-c3c(C)cccc3C)C(=O)N=C2S1 | 13.2% (inactive)
COc1cc2c(cc1NC(=O)c1cc(-c3ccncc3)nc3ccc(C)cc13)oc1ccccc12 | 0.05% (inactive)
Cc1cn(-c2ccccc2)c(C)c1/C=N\Nc1nc(N2CCOCC2)nc(N2CCOCC2)n1 | 4.34% (inactive)
Cc1ccc(-c2cn3cccnc3n2)cc1NC(=O)c1c(-c2ccccc2Cl)noc1C | 9.6% (inactive)
O=C(CCc1ccc(S(=O)(=O)N2CCOCC2)cc1)Nc1ccc(N2CCOCC2)cc1 | 3.54% (inactive)
CC1C(=O)CC(c2ccccc2)N(C)C1c1ccccc1 (centres undefined) | -1.3% (inactive)
CCN1C(=O)C2(C(C#N)=C(N)Oc3n[nH]c(-c4ccccc4)c32)c2ccccc21 (centres undefined) | -4.58% (inactive)
Cc1ccc(C2=Nc3ccc(Br)cc3C(c3ccncc3)=NN2)cc1 | -0.32% (inactive)
COc1ccc(S(=O)(=O)N2CCOCC2)cc1NC(=O)CO/N=C/c1ccccc1OC(F)F | 8.16% (inactive)
Cc1ccc(-c2ccc(/C=N\NC(=O)c3cc4c(ccc5ccccc54)o3)o2)cc1[N+](=O)[O-] | 2.34% (inactive)
O=C(NC1CCN(C(=S)NCc2ccco2)CC1)c1ccc(F)cc1 | 14.1% (inactive)
COc1cc(NC(=O)c2ccc([N+](=O)[O-])o2)ccc1NC(=O)c1cccs1 | 4.73% (inactive)
Cc1ccc(N2C(=O)c3ccccc3C2=O)cc1Cl | -2.81% (inactive)
CCN(CC)c1ccc(/C=C2/C(=O)ON=C2C)cc1 | 15.8% (inactive)
CC(=O)/C=C(\C)N=Nc1c(O)[nH]c2ccccc12 | 6.61% (inactive)
CCOc1ccc(CCNC(=O)C2CCCN(c3nn4c(=O)cc(C)nc4s3)C2)cc1 (centres undefined) | 1.13% (inactive)
Cc1oc(S(=O)(=O)N(C)C)cc1C(=O)Nc1ccc(F)cc1 | 0.82% (inactive)
CCOc1ccc(S(=O)(=O)Nc2cc(OC)ccc2OC)cc1 | 4.04% (inactive)
Cc1cccc2cc(COC(=O)c3cccc([N+](=O)[O-])c3)c(=O)[nH]c12 | 3.82% (inactive)
CC1(C)CC(=O)C2=C(C1)Nc1ccccc1NC2c1ccccn1 (centres undefined) | 8.61% (inactive)
CC(C)Oc1ccc(NC(N)=O)cc1 | 4.7% (inactive)
O=C(Nc1ccccc1N1CCOCC1)c1ccccc1NS(=O)(=O)c1ccc(F)c(F)c1 | 5.56% (inactive)
Cc1ccc(N2CC(C(=O)Nc3cccc(F)c3)CC2=O)cc1 (centres undefined) | 2.83% (inactive)
COc1ccc(-n2c(NC(=O)c3ccc(Br)o3)c(C#N)c3nc4ccccc4nc32)cc1 | 1.59% (inactive)

SMILES | inhibition
COc1cc(C=C2C(=O)c3ccccc3C2=O)ccc1O | 12.8% (inactive)
O=C(NCc1ccccc1)C12CC3CC(CC(C3)C1)C2 | -3.07% (inactive)
O=C(CSc1nc2ccccc2o1)Nc1cc(C(F)(F)F)ccc1N1CCOCC1 | 8.71% (inactive)
CCCCN1CNC(=S)N(CCc2ccccc2)C1 | 2.11% (inactive)
Cc1onc(-c2ccccc2Cl)c1C(=O)Nc1cccc(-c2cn3cccnc3n2)c1 | 26.2% (active)
CC(=O)c1sc(-c2ccccc2)cc1NS(=O)(=O)c1ccccc1 | -0.36% (inactive)
O=C(O)c1ccc(COc2ccccc2/C=C2\NC(=O)N(Cc3ccccc3)C2=O)cc1 | -0.49% (inactive)
COC(=O)Nc1ccc(S(=O)(=O)N2CCCC(C(=O)Nc3cccnc3)C2)cc1 (centres undefined) | -1.96% (inactive)
O=C(CCN1CCN(C(=O)c2ccco2)CC1)Nc1ccc(F)cc1 | 1.29% (inactive)
O=C(COC(=O)CCc1ccc(S(=O)(=O)N2CCOCC2)cc1)NCc1ccccc1Cl | -2.82% (inactive)
Cc1ccccc1Cn1c(Cc2ccccc2)nc2ccccc21 | -1.18% (inactive)
Cc1ccc(SCC(=O)c2ccc[nH]2)cc1 | 2.44% (inactive)
CSCC[C@@H](C(=O)NCc1cccs1)N1Cc2ccccc2C1=O | 6.93% (inactive)
C=CCNc1ncnc2c1ncn2C1OC(CO)C(O)C1O (centres undefined) | -2.12% (inactive)
COc1ccc(N)cc1C#N | 2.91% (inactive)
S=C(c1ccc(Br)cc1)N1CCN(Cc2ccccc2)CC1 | 12.5% (inactive)
Cn1nnnc1Sc1ccc([N+](=O)[O-])cc1Cl | 4.02% (inactive)
O=C(O)c1cccc(CSc2n[nH]c(-c3ccc(Cl)cc3Cl)n2)c1 | 7.08% (inactive)
C=CCc1cccc2cc(C(=O)NNC(=O)c3ccncc3)c(=O)oc12 | 20.9% (inactive)
CC1(C)Cc2c(sc(/N=C/N3CCCCC3)c2C#N)C(C)(C)N1 | 6.45% (inactive)
O=C1OC(c2cccs2)=N/C1=C\c1ccc(-c2ccccc2Cl)o1 | 15.5% (inactive)
COc1ccc(N/C(C)=C2/C(=O)C(=O)N(CCO)C2c2ccc([N+](=O)[O-])cc2)cc1 (centres undefined) | 23.9% (active)
CCOc1ccc(/C=C2/SC(=S)N(C(C(=O)O)c3ccccc3)C2=O)cc1OCC (centres undefined) | 12.1% (inactive)
CCOC(=O)CC1C(=O)NCCN1S(=O)(=O)c1ccc(OC)cc1 (centres undefined) | -8.28% (inactive)

SMILES | inhibition
CCc1c(C)c2cc(Cl)c(O)c(CN3CCCCC3)c2oc1=O | -1.01% (inactive)
c1cc2c(cc1C1=NNC(=NC3CC3)SC1)OCCO2 | 8.68% (inactive)
CC1CCC(C(C)C)C(OC(=O)COC(=O)c2cc(O)ccc2N)C1 (centres undefined) | 6% (inactive)
Oc1ccc(C2=Nn3c(nnc3-c3ccco3)SC2)cc1O | 29.3% (active)
Cn1cccc1/C=C1\SC(=S)N(NC(=O)c2ccccc2Cl)C1=O | 17.9% (inactive)
Cc1cc(NC(=O)Cn2c(=O)n(Cc3ccccc3)c(=O)c3ccccc32)no1 | 23.7% (active)
CC1(NC(=S)NCCO)CCS(=O)(=O)C1 (centres undefined) | 6.94% (inactive)
O=C(Cc1cccs1)N/N=C/C=C/c1ccccc1[N+](=O)[O-] | 2.54% (inactive)
Cc1ccc(N2C(=O)[C@@H]3C(C(=O)CN4C(=O)c5ccccc5C4=O)=NN[C@@H]3C2=O)c(C)c1 | 4.06% (inactive)
Cc1ccc(CNC(=O)CSc2nc3ccsc3c(=O)n2Cc2ccc(C(=O)O)cc2)cc1 | 33.8% (inactive)
CSc1cccc(NCc2ccc([N+](=O)[O-])cc2)c1 | 7.42% (inactive)
COc1ccc(-c2cc(-c3nnc(-c4ccncc4)o3)c3ccccc3n2)cc1 | 7.37% (inactive)
N/C(=N\OC(=O)CCCOc1ccccc1)c1ccc(Br)cc1 | 5.3% (inactive)
O=C(N/N=C(\CC(=O)c1cccs1)C(F)(F)F)c1cccnc1 | 22.1% (inactive)
Cc1c(N2C(=O)/C(=C/c3ccccc3)SC2=S)c(=O)n(-c2ccccc2)n1C | 13.6% (inactive)
COCC(=O)N(Cc1ccccc1)c1ccccn1 | 17.1% (inactive)
O=c1[nH]c(CN2CCN(c3ccccc3Cl)CC2)nc2ccsc12 | 6.37% (inactive)
CCCc1cc(=O)oc2c(C)c(O)c(CN3CCCCC3)cc12 | -4.01% (inactive)
CC1CCN(CCc2nc3cc(NS(=O)(=O)c4ccc(F)cc4)ccc3n2C)CC1 | -3.38% (inactive)
Cn1cc([N+](=O)[O-])c(C(=O)NNC(=O)c2ccc([N+](=O)[O-])cc2)n1 | 1.97% (inactive)
N=c1c(C(=O)NCc2ccco2)cc2c(=O)n3ccccc3nc2n1CCc1ccccc1 | 9.03% (inactive)
CCOc1ccc(/C=C2\SC(=S)N(C(C(=O)O)c3ccccc3)C2=O)cc1OC (centres undefined) | 14.7% (inactive)
